TNFa cytotox = toxic to HUVEC cells under TNF alpha stimulation; AID 848; HUVEC TNFalpha-stimulated, Hoechst cell count, imaging; hit rate 0.17% among 93,000; cell count reduction, % at 2 µM;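 active = cell count reduction exceeding the screen mean by over 5 SD, scaled to untreated wells per plate, cut at about 78% in these data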;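 also: cells counted after 24 h of TNF alpha exposure following the 1 h pretreatment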
cytoskel mod = modifiers of cytoskeleton assembly. HUVEC TNFa F-actin phalloidin imaging, high content. inhibition, % at 2 µM. hit rate 0.18% among 91,000. AID 836;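 active = inhibition above the batch mean plus 3 SD and confirmed as a hit by visual image inspection, cut at about 30% in these data, passing the limit was not always enough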
VCAM1 TNFa inh = reduces TNF alpha induced VCAM1 expression in HUVEC; HUVEC TNFa-induced VCAM-1 immunofluorescence, high-content imaging; inhibition, % at 2 µM; hit rate 0.48% among 95,000;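 active = inhibition above the batch mean plus 3 SD, with images confirmed as a hit by eye, cut at about 37% in these data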
E-sel TNF inh = blocks E-selectin expression induced by TNF alpha; HUVEC TNFa-induced E-selectin immunofluorescence, high content; hit rate 0.71% among 120,000; inhibition, % at 2 µM; AID 1246;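 active = inhibition above the batch mean plus 3 SD, and confirmed as a hit on visual image review, cut at about 43% in these data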
Of the large screens only hits and unclear results are named; the others gave an inactive call. Rows were chosen to be rich in hits. Some 1.2% of all compounds tested hit in one or more screens of this group.

CCOc1ccc(N2C(=O)CSC2c2ccncc2)cc1 (stereo unspecified)	VCAM1 TNFa inh 91
Cc1ccc(N)cc1S(=O)(=O)N(C)C	E-sel TNF inh 54.9 (no result: TNFa cytotox, cytoskel mod, VCAM1 TNFa inh)
CC(=O)c1cnc2ncnn2c1C	none (no result: TNFa cytotox, cytoskel mod, VCAM1 TNFa inh)
CN1CCN(S(=O)(=O)c2ccc(NC(=O)c3ccc(F)cc3)cc2)CC1	E-sel TNF inh 100
CC(C)C(=O)Nc1nc(-c2ccccc2)ns1	none (no result: TNFa cytotox)
CCN1CCN(CC(=O)Nc2cc(C)c(C)cc2[N+](=O)[O-])CC1	none (no result: TNFa cytotox, cytoskel mod, VCAM1 TNFa inh)
Cc1cccc(NC(=O)Cn2nc(C(F)(F)F)cc2C2CC2)c1	cytoskel mod 39.5
CC(C)c1nnc(NC(=O)CCC(=O)N2CCN(C3CCCCC3)CC2)s1	VCAM1 TNFa inh 36
Cc1[nH]c2ccccc2c1C(=O)NS(=O)(=O)Nc1ccc(F)cc1	none (no result: TNFa cytotox, cytoskel mod, VCAM1 TNFa inh)
C=CCN1C(c2ccc(Br)cc2)=CS/C1=C(/C#N)c1nnc(N2CCOCC2)n1-c1ccccc1	none (no result: TNFa cytotox, cytoskel mod, VCAM1 TNFa inh)
CCOc1ccc(C=O)cc1CN1CCCCC1	TNFa cytotox 84, VCAM1 TNFa inh 95
CCOC(=O)CSc1nnc(CNC(=O)c2cc(OCC)c(OCC)c(OCC)c2)n1C	none
CC(C)(C)NC(=O)NC(=O)COC(=O)c1cccc(S(=O)(=O)N2CCCCC2)c1	none (no result: TNFa cytotox, cytoskel mod, VCAM1 TNFa inh)
CCC(C)c1ccccc1OCCCCN1CCCC1 (stereo unspecified)	E-sel TNF inh 64 (no result: TNFa cytotox, cytoskel mod, VCAM1 TNFa inh)
COc1ccc(CCNC(=O)CSc2nc(-c3ccco3)cc(C(F)(F)F)n2)cc1OC	E-sel TNF inh 68
COc1ccc(NC(=O)C2CCCN2S(=O)(=O)c2ccc(F)cc2)cc1 (stereo unspecified)	none (no result: E-sel TNF inh)
COC(=O)c1sc(S(=O)(=O)NC(C)C(=O)O)c(C(=O)OC)c1C (stereo unspecified)	none (no result: TNFa cytotox, cytoskel mod, VCAM1 TNFa inh)
NC(=O)c1ccc(-c2ccc(Br)cc2)o1	E-sel TNF inh 43.3
COc1ccc(OC)c(N(CC(=O)NC2CC2)S(=O)(=O)c2ccc(C)cc2)c1	TNFa cytotox 90
CC(=O)Nc1nc(C)c(-c2csc(Nc3cccc([N+](=O)[O-])c3)n2)s1	none
CC(C)=C1SC(N2CCN(c3ccc(Cl)cc3)CC2)=NC1=O	none (no result: TNFa cytotox, cytoskel mod, VCAM1 TNFa inh)
Cc1cc(NC(=O)CSc2nc(-c3ccco3)cc(C(F)(F)F)n2)no1	VCAM1 TNFa inh 53
CCN(CC)c1ccc2c(c1)OC(N)=C(C#N)C2c1cccnc1 (stereo unspecified)	VCAM1 TNFa inh 39 (no result: E-sel TNF inh)
CN(C(=O)CSC1=NC2C(N=N1)c1cc(Br)ccc1N2C)C1CCCCC1 (stereo unspecified)	none (no result: TNFa cytotox, cytoskel mod, VCAM1 TNFa inh)
Nc1sc(-c2ccccc2)c(Cc2ccccc2)c1C(=O)O	none (no result: TNFa cytotox, cytoskel mod, VCAM1 TNFa inh)
O=C(CSc1nc2ccc(NC(=O)CSc3nnnn3-c3ccccc3)cc2s1)Nc1ccccc1	none (no result: TNFa cytotox, cytoskel mod, VCAM1 TNFa inh)
COc1ccccc1N(CC(=O)N/N=C(\C)c1cccc(Br)c1)S(C)(=O)=O	none (no result: TNFa cytotox, cytoskel mod, VCAM1 TNFa inh)
CCS(=O)(=O)N1CCC(C(=O)NC2CCCCC2)CC1	cytoskel mod 31
Cc1ccc(-n2nnc3c(SCC(=O)N4CCN(c5ccccc5)CC4)ncnc32)cc1	VCAM1 TNFa inh 92
CCc1ccc2c(Cl)c(C(=O)N/N=C/c3c[nH]c4ccccc34)sc2c1	none
N#CC1=C(N)Oc2cc(N)ccc2C1c1cccnc1 (stereo unspecified)	none (no result: TNFa cytotox, cytoskel mod, VCAM1 TNFa inh)
COc1ccc(/C=N/N2CCOCC2)cc1COc1ccc(Cl)cc1	none (no result: TNFa cytotox, cytoskel mod, VCAM1 TNFa inh)
CN(C)c1cccc(C(=O)Nc2ccc(N3CCOCC3)cc2)c1	cytoskel mod 32
C=CCn1c(SCc2c(C)noc2C)nc2ccccc2c1=O	VCAM1 TNFa inh 60
CCNc1ccc(C(=O)NN=C2CCCC2)cc1[N+](=O)[O-]	none (no result: TNFa cytotox, cytoskel mod, VCAM1 TNFa inh)
COc1ccccc1NC(=O)CSc1nnc2ccc(-c3cccnc3)nn12	E-sel TNF inh 82.0 (no result: TNFa cytotox, cytoskel mod, VCAM1 TNFa inh)
CCc1n[nH]c2c1C(=O)CC(C)(C)C2	E-sel TNF inh 54
O=C1c2ccccc2-c2ncnc3cccc1c23	E-sel TNF inh 65
Cc1cc(C)cc(NC(=O)CC2NCCNC2=O)c1 (stereo unspecified)	VCAM1 TNFa inh 85.9 (no result: E-sel TNF inh)
CCN1CCN(c2ccc(S(=O)(=O)N3CCCC3)cn2)CC1	none (no result: TNFa cytotox, cytoskel mod, VCAM1 TNFa inh)
Cc1oc(-c2cc(F)cc(F)c2)nc1CN1CCSCC1	none (no result: TNFa cytotox, cytoskel mod, VCAM1 TNFa inh)
COCCCNCCCCOc1ccc(OCc2ccccc2)cc1	E-sel TNF inh 66 (no result: TNFa cytotox, cytoskel mod, VCAM1 TNFa inh)
O=C(Cn1cccc1C(=O)c1ccccc1)NCCN1CCOCC1	cytoskel mod inconclusive, VCAM1 TNFa inh 82
CCOC(=O)Cc1csc(NC(=O)COc2ccc(OC)cc2)n1	E-sel TNF inh 91
Cc1ccc2n(n1)c(=O)c(Cc1ccccc1)c([O-])[n+]2-c1ccccc1	none (no result: TNFa cytotox, cytoskel mod, VCAM1 TNFa inh)
CC1Cc2cc(/C(O)=C3/C(=O)C(=O)N(CCCn4ccnc4)C3c3ccncc3)ccc2O1 (stereo unspecified)	E-sel TNF inh 58
COc1nccnc1NS(=O)(=O)c1ccc(NC(=O)c2cccc(C)c2)cc1	none (no result: TNFa cytotox, cytoskel mod, VCAM1 TNFa inh)
C=CCN1C(c2ccccc2)=CS/C1=C(\C#N)c1nnc2n1CCCCC2	E-sel TNF inh 63 (no result: TNFa cytotox, cytoskel mod, VCAM1 TNFa inh)
C/C(=N\NC(=O)CN(c1ccccc1Br)S(C)(=O)=O)c1ccc2c(c1)OCCO2	E-sel TNF inh 66 (no result: TNFa cytotox, cytoskel mod, VCAM1 TNFa inh)
CCc1cccc(NC(=O)Cn2cc(C=O)c3ccccc32)c1	none (no result: TNFa cytotox, cytoskel mod, VCAM1 TNFa inh)
COc1ccccc1C1/C(=C(/O)c2ccc(C)cc2)C(=O)C(=O)N1CCN1CCOCC1 (stereo unspecified)	E-sel TNF inh 70 (no result: TNFa cytotox, cytoskel mod, VCAM1 TNFa inh)
O=C(N/N=C/c1ccc[nH]1)c1sc2ccccc2c1Cl	VCAM1 TNFa inh 38
c1ccc(Cn2nnnc2C(c2ccccc2)N2CCN(c3nc4ccccc4s3)CC2)cc1 (stereo unspecified)	none (no result: E-sel TNF inh)
O=C(CSc1nnc(-c2cccs2)n1Cc1ccccc1)NCc1ccc2c(c1)OCO2	none
COc1ccc(NC(=O)/C(Cl)=C(/Cl)S(=O)Cc2ccccc2Cl)cn1 (stereo unspecified)	E-sel TNF inh 100 (no result: TNFa cytotox, cytoskel mod, VCAM1 TNFa inh)
Cc1ccc2nc(Cl)c(/C=N/n3c(C)nnc3C)cc2c1	none (no result: TNFa cytotox, cytoskel mod, VCAM1 TNFa inh)
c1ccc(-n2c(Sc3cnccn3)nnc2-c2cccs2)cc1	E-sel TNF inh 63
Cc1ccc2cc(C#N)c(NCCNC(=O)C3CC3)nc2c1C	none
CC(=O)c1cccc(Nc2nc(-c3cccc([N+](=O)[O-])c3)cs2)c1	VCAM1 TNFa inh 39
Cc1cc(NC(=O)c2nn3cccnc3c2Cl)no1	none (no result: E-sel TNF inh)
CC(/C=C/c1ccco1)=N\NC(=O)c1cc(C)[nH]n1	cytoskel mod 61, E-sel TNF inh 100
CCn1nc(C)c(CNC(=O)Nc2ccccc2C(=O)OC)c1C	none (no result: TNFa cytotox, cytoskel mod, VCAM1 TNFa inh)
Cc1cccnc1Nc1nc(-c2ccc(O)cc2O)cs1	none (no result: TNFa cytotox, cytoskel mod, VCAM1 TNFa inh)
CCCCN(C(=O)CCC(=O)Nc1cc(C)on1)C(C(=O)NC(C)(C)C)c1cccc(OC)c1OC (stereo unspecified)	none
Cc1ccccc1Cn1nc(C)c(NC(=O)c2cc(-c3cccs3)on2)c1C	TNFa cytotox 80, VCAM1 TNFa inh 91 (no result: E-sel TNF inh)
O=C(NCCC1=CCCCC1)C1CCN(S(=O)(=O)c2ccc(Br)s2)CC1	none (no result: TNFa cytotox, cytoskel mod, VCAM1 TNFa inh)
CCOC(=O)/C(C#N)=C1/C=Cc2ccccc2N1CC	E-sel TNF inh 53 (no result: TNFa cytotox, cytoskel mod, VCAM1 TNFa inh)
O=C(COC(=O)C12CC3CC(CC(C3)C1)C2)Nc1nc2c(F)c(F)c(F)cc2s1	none (no result: TNFa cytotox, cytoskel mod, VCAM1 TNFa inh)
CCN(CC)c1ccc2cc(-c3nnc(-c4ccccc4)o3)c(=O)oc2c1	none
CN1/C(=C/C(=O)c2nc(S(C)(=O)=O)ncc2Cl)C(C)(C)c2ccccc21	E-sel TNF inh 90.1
CCN(CC)S(=O)(=O)N1CCC(C(=O)NC2CCCC2)CC1	none
COc1ccc(N2C(=O)CSC2c2cccs2)cc1 (stereo unspecified)	none (no result: TNFa cytotox, cytoskel mod, VCAM1 TNFa inh)
COc1ccc(-c2nnnn2CCc2ccccc2)cc1	none
Cc1nc2ccc(NC(=O)c3cc(S(=O)(=O)N4CCOCC4)ccc3C)cc2s1	E-sel TNF inh 92

Source: PubChem BioAssay (Columbia University Molecular Screening Center)
